What all share (experiment): NCI-60 one-dose screen, 48 h (100 = growth as untreated, 0 = no growth, -100 = all killed)
Common to all, as to conditions: 10 µM unless noted

For experiment [1], the system named is SK-MEL-2 melanoma.
The subject of experiment [2] is EKVX NSCLC.
The subject of experiment [3] is SN12C renal.
Experiment [4] relates to UO-31 renal.
For experiment [5], the system named is TK-10 renal.
Experiment [6] concerns ACHN renal.
The subject of experiment [7] is CAKI-1 renal.
The subject of experiment [8] is A498 renal.
Experiment [9] concerns CCRF-CEM leukemia.
Experiment [10] has as its system MOLT-4 leukemia.
The subject of experiment [11] is SR leukemia.
Experiment [12] concerns OVCAR-8 ovarian.
Experiment [13] has as its system OVCAR-5 ovarian.
Experiment [14] has as its system OVCAR-4 ovarian.
In experiment [15] the test system is SK-OV-3 ovarian.
For experiment [16], the system named is IGROV1 ovarian.
Experiment [17] concerns OVCAR-3 ovarian.
Experiment [18] has as its system HS 578T breast.
The test system of experiment [19] is NCI/ADR-RES ovarian.

The panel holds about 83,000 compounds, 20% with a hit somewhere; the sample as a whole holds those more often.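 Step 1: grow cells in 96-well plates. Step 2: add test compound at a single concentration. Step 3: incubate 48 h. Step 4: record percent growth.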 Values without a mark were called inactive. Activity calls are given as the source filed them. How the source made its calls: active means growth percent below 10; inactive means the rest.

Turning to `O=C1c2cccc3cccc(c23)C(=O)N1N1C(=O)c2cccc3c(NC4CCCCC4)ccc(c23)C1=O`, the growth in experiment [1] is 105%; in [2], 89.3%; in experiment [3], 91.7%; in [4], 66.3%; in experiment [5] it was 126%; in experiment [6], 92.2%. Moreover, the growth is 79.9% in experiment [7]; 95.5% in experiment [8]; 89.1% in [9]; 89.6% in experiment [10]; 90.2% in [11]; 96.2% in [12]. In addition, the growth in [13] is 90.6%; in experiment [14], 96.8%; in [15], 92.1%; in experiment [16], 102%; in [17], 105%; in experiment [18], 103%. The growth in experiment [19] is 95.4%.

Take `CC([C@H]1CCC2C3CCC4C(=O)C(NC=O)=CC[C@]4(C)C3CC[C@@]21C)N(C)C` (some centres not stated): the growth in experiment [1] is 82.3%; in experiment [2], 30.5%; in experiment [3], 42%; in [4] it was -65% (active); in [5] it was 84.1%; in experiment [6] it was 58.2%. The growth in experiment [7] was 57.6%; in experiment [8], 65.1%; in experiment [9] it was 28.7%; in experiment [10], 41.2%; in [11], 54.3%; in experiment [12], 55.9%. Besides, the growth in experiment [13] is 93.2%; in [14] it was 6.05% (active); in [15] it was 75.8%; in experiment [16], 37.8%; in [17], 24.6%; in experiment [18], 33.6%. Also, the growth in experiment [19] is 57.5%.

`COc1cc(C2CC(c3ccc(N(C)C)cc3)=NN2C(C)=O)cc(OC)c1OC` (configuration not stated): the growth in experiment [1] is 37.1%; in experiment [2] it was 44.3%; in experiment [3], 37.7%; in experiment [4], 45.7%; in experiment [5], 63.4%; in experiment [6], 44.9%. Also, the growth in [7] was 27%; in experiment [8], -1.88% (active); in [9] it was 11.8%; in [10], 11.6%; in [11], -17.2% (active); in [12], 38.9%. For the same compound, the growth was 54.5% in [13]; 51.5% in [14]; 24.9% in experiment [15]; 30.4% in experiment [16]; -38.2% (active) in [17]; 0.792% (active) in [18]. The growth in [19] is -24.4% (active).

On to `O=C(Nc1ccc(I)cc1F)c1cc(I)ccc1O`, for which the growth in experiment [1] is -19.3% (active); in experiment [2], 6.21% (active); in experiment [3] it was -10.4% (active); in experiment [4] it was -9.71% (active); in experiment [5], 14.7%; in [6], -5.98% (active). Also, the growth in experiment [7] was 3.29% (active); in [8], -49.1% (active); in [9], 15.3%; in [10], -10% (active); in [11], 3.39% (active); in experiment [12], 12.7%. The growth in experiment [13] is 21.6%; in [14], 22.3%; in experiment [15], 13.9%; in experiment [16], 18.4%; in experiment [17] it was 4.35% (active); in experiment [18], 3.07% (active). Further, the growth in [19] was 5.58% (active).

Consider `Cc1cccc(NCc2cn(-c3ccc(C(=O)O)cc3)nc2-c2ccc(C(=O)O)cc2)n1`, for which the growth in experiment [1] is 120%; in experiment [2] it was 102%; in experiment [3] it was 101%; in experiment [4] it was 88%; in experiment [5], 102%; in experiment [6], 103%. Besides, the growth was 95.7% in experiment [7]; 95.5% in experiment [8]; 104% in [9]; 105% in experiment [10]; 111% in experiment [11]; 110% in experiment [12]. The growth in experiment [13] is 95.2%; in [14] it was 105%; in [15], 110%; in [16], 105%; in experiment [17], 106%; in experiment [18] it was 96.9%. The growth in [19] is 108%.

For `CCCCOc1nc2c(C)cccc2cc1-c1cc(-c2ccc(Cl)cc2)nc(-c2ccc(Cl)cc2)c1`, the growth in [1] is 102%; in experiment [2], 101%; in experiment [3], 96%; in [4], 95.6%; in experiment [5], 108%; in experiment [6] it was 101%. Besides, the growth in experiment [7] was 93.9%; in experiment [8], 90.4%; in experiment [9], 103%; in experiment [10] it was 103%; in [11], 92.2%; in [12], 97.4%. For the same compound, the growth is 96.6% in [13]; 110% in experiment [14]; 103% in experiment [15]; 105% in [16]; 111% in experiment [17]; 92.4% in [18]. Moreover, the growth in [19] was 108%.

On to `Cc1cc(C)c(-c2c(N)cc(Br)cc2Br)c(N)c1`, for which the growth is 44.1% in experiment [1]; 65.9% in experiment [2]; 68.7% in [3]; 61.5% in experiment [4]; 72% in [5]; 75.1% in experiment [6]. The growth in experiment [7] is 50.3%; in experiment [8], 70.9%; in [9], 26.4%; in experiment [10] it was 34.4%; in [11] it was 24.9%; in experiment [12], 83.8%. For the same compound, the growth was 84.9% in experiment [13]; 74.3% in experiment [14]; 31.7% in experiment [15]; 63.9% in [16]; 65% in experiment [17]; 66.4% in [18]. Moreover, in [19], the growth was 54.5%.

As for `CCCC1CCC(O)(C(C)(O)C(=O)NC2C(=O)N3NCCCC3C(=O)N(O)C(C)C(=O)N3NCCCC3C(=O)N3NCC(O)CC3C(=O)NC(C)C(=O)OC2C(C)C)OC1CC` (configuration not stated), the growth in experiment [1] was -43.7% (active); in [2] it was -63.4% (active); in [3] it was -67.9% (active); in experiment [4], 0.226% (active); in [5], -85.3% (active); in experiment [6] it was -68.1% (active). Besides, the growth in experiment [7] was -82.6% (active); in experiment [8], -95.5% (active); in experiment [9] it was -84.5% (active); in experiment [10], -82.7% (active); in experiment [11], -87.6% (active); in experiment [12], -71.8% (active). The growth in [13] is -98.4% (active); in experiment [14], -81% (active); in experiment [15] it was -96.3% (active); in experiment [16], -40% (active); in experiment [17], -89.9% (active); in [18] it was -78.1% (active). Besides, the growth in [19] is -76.7% (active).

Source of the values: PubChem BioAssay (NCI).
